Results filed as inconclusive are left out. The source made the active and inactive calls. Unless noted, calls follow the shape of the dose curve; as a rule, active = well fitted activation curve with a large enough effect; inconclusive = small, poorly fitted or top-dose-only effect; inactive = flat fitted curve, though single readings scatter.

Consider seven compounds from PubChem BioAssay (NCATS).

A short description of assay [1]: qHTS Assay for Identification of Small Molecule Agonists for Hypoxia Response Element Signaling Pathway (AID 914; active = well fitted activation curve with a large enough effect in the signal ratio, with a control signal flat, not every such curve was filed as active; the % refers to the signal ratio; also: % of control where 0% means no effect). To be noted: ME-180 (cervical carcinoma) HRE-bla reporter, beta-lactamase ratio, CoCl2, 17 h; activation: stronger effect = higher value. Put shortly:
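AC50 values come from titration-series %Activity, taken as the 460/530nm ratio of CCF4 fluorescence (excitation 405nm). CellSensor HRE-bla ME-180 cells were treated 17 hours at 37 C with compound plus an EC50 level of CoCl2.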

The nature of assay [2]: Confirmation and Secondary Assay for Modulators of Hemoglobin Beta Chain Splicing at IVS2 705 locus (AID 930).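 Also: HeLa cells stably expressing the EGFP-705 splicing reporter; % of control where 0% means no effect.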 To be noted: HeLa EGFP-705 splicing reporter, GFP fluorescence, 48 h; series mostly up to 46.1 µM. Put shortly:
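Restored EGFP fluorescence after 2-day compound exposure reports splicing correction in IVS2-705 EGFP reporter HeLa cells; positive control was 500 nM splice-blocking PNA oligo. Signal measured as well total peak GFP intensity (488 nm excitation).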

Assay [3] can be described thus: qHTS profiling of the MIPE4 collection as inhibitors of Plasmodium falciparum (3D7) proliferation (AID 743344; call rule not given here;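 also: scaled between DMSO vehicle wells and 0.29 µM artemisinin as full inhibition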). The conditions noted are these: P. falciparum 3D7 in erythrocytes, SYBR Green DNA fluorescence, 72 h; at 9.64 µM (top of the series). From the text:
Plasmodium falciparum is a virulent malarial parasite that kills 1-2 million people worldwide each year. Transmitted by mosquitoes, the sporozoite form of the parasite enters the blood stream to infect hepatocytes, where they become merozoites that infect red blood cells (erythrocytes). Within erythrocytes, merozoites begin a […] cycle of growth and division, after which the parasite is released to infect new red blood cells. Gametocytes, which form within erythrocytes as well, circulate in the bloodstream and are ingested by the mosquito, thereby completing the life cycle. To profile malarial isolates for differential chemical responses and to identify inhibitors of malarial growth, an assay that measures P. falciparum growth and replication within erythrocytes was employed. This assay uses a DNA binding fluorescent dye (SYBR Green) to detect parasite DNA following cell lysis. Because mature erythrocytes lack DNA, only Plasmodium-derived DNA is detected.
The SYBR Green viability assay was adapted from a method described previously (Plouffe et al., 2008). For screening 3 ul culture medium was dispensed into 1536 well black clear bottom plates (Aurora Biotechnologies) using a Multidrop Combi (Thermo Fisher Scientific Inc.), 23 nL compounds in DMSO were added by a pin tool (Kalypsys), and 5 ul of erythrocytes infected with P. falciparum (0.3% parasitemia, 2.5% hematocrit final concentration) were added. The plates were incubated at 37 C in a humidified incubator in 5% CO2 for 72 h, and 2 ul lysis buffer (20 mM Tris HCl, 10 mM EDTA, 0.16% saponin, 1.6% triton X, 10X SYBR Green I supplied as 10,000X […] by Invitrogen) was added to each well. […] The following morning, fluorescence intensity at 485(14) nm excitation and 535(25) nm emission wavelengths was measured on an EnVision (Perkin Elmer) plate reader. Plate reads were normalized relative to the control inhibitor (0.29 uM artemisinin) and vehicle (DMSO) wells present on each plate and then corrected by an algorithm using vehicle-only control plates at the beginning and end of the compound plate stack.
A general note: qHTS replaces the single test concentration by a dilution series.

Assay [4] can be described thus: qHTS profiling of the MIPE4 collection as inhibitors of Plasmodium falciparum (DD2) proliferation (AID 743345; call rule not given here). The conditions noted are these: P. falciparum Dd2 in erythrocytes, SYBR Green DNA, 72 h; at 9.64 µM (top of the series). The method, boiled down: (§1)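 Parasite DNA was quantified by SYBR Green I fluorescence (ex 485, em 535 nm) after overnight lysis in saponin/Triton buffer at room temperature. Cultures at 0.3% parasitemia and 2.5% hematocrit were first exposed to compound for 72 h at 37 C; signals were normalised to artemisinin (0.29 uM) and vehicle wells.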

The nature of assay [5]: qHTS profiling of the MIPE4 collection as inhibitors of Plasmodium falciparum (DD2) proliferation (Rep 2) (AID 743346; call rule not given here). The conditions noted are these: P. falciparum Dd2 in erythrocytes, SYBR Green DNA, 72 h; at 9.64 µM (top of the series). Put shortly:
as §1

The nature of assay [6]: qHTS profiling of the MIPE4 collection as inhibitors of Plasmodium falciparum (HB3) proliferation (AID 743347; call rule not given here;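 also: plate controls were DMSO vehicle wells for no effect and artemisinin wells for full effect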). The conditions noted are these: P. falciparum HB3 in erythrocytes, SYBR Green DNA, 72 h; at 9.64 µM (top of the series). Put shortly:
as §1

In the case of `COc1ccc([C@@H]2CC(=O)c3c(O)cc(O[C@H]4O[C@@H](CO[C@H]5O[C@@H](C)[C@@H](O)[C@@H](O)[C@@H]5O)[C@@H](O)[C@@H](O)[C@@H]4O)cc3O2)cc1O`, the activation in assay [1] is -3.87% (inactive). Regarding `CN(C)c1ccc(-c2nccc(NCc3ccccc3)n2)cc1`, the Potency result in assay [2] is “inactive”.

The compound `CO[C@H]1C=CO[C@]2(C)Oc3c(C)c(O)c4c(O)c(c5c(c4c3C2=O)NC2(CCN(CC(C)C)CC2)N=5)=NC(=O)C(C)=CC=C[C@@H](C)[C@@H](O)[C@@H](C)[C@@H](O)[C@@H](C)[C@@H](OC(C)=O)[C@@H]1C` returned a parasite growth, % of DMSO control in assay [3] of 68.3%. The parasite growth remaining, % of DMSO control (lower = more inhibition) in assay [4] amounted to 68.3%. Also, the parasite growth, % of control (lower = inhibition) in assay [5] was found to be 36%. Further, in assay [6], the growth, % of control turned out to be 93.1%. On to `Cc1noc(C)c1-c1nc(Nc2ccncc2)c2ccccc2n1`, for which, in assay [2], the Potency result was “inactive”. The same measure, in the same setting: the entry for `CC(=O)N[C@H](CS)C(=O)O` is “inactive”.

Consider `COc1cc2c(cc1OC)-c1cc3ccc(OC)c(OC)c3c[n+]1CC2`, for which, in assay [2], the Potency entry is “inactive”. Take `C[C@@H]1Cc2ccccc2N1NC(=O)c1ccc(Cl)c(S(N)=O)c1` (stereo not given in full): the activation in assay [1] was 7.68% (inactive).
